Screening results from PubChem.
tim23-1 inh – growth inhibitors of tim23-1 mutant yeast | S. cerevisiae tim23-1 growth, BacTiter-Glo luminescence, 24 h | inhibition, % at 20 µM | 1.3% of 330,000 active | AID 463212;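 active means growth inhibition of the mutant yeast at or above 50%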;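 further: temperature-sensitive mutant grown at 25 °C; plate controls were DMSO-treated mutant yeast for no effect and medium wells lacking yeast for full effect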
NALP1 yeast inh – blocks the NALP1 inflammasome reconstituted in yeast; 0.61% of 280,000 active; S. cerevisiae NALP1/ASC/caspase-1 growth, X-gal OD620, 72 h; inhibition, % at 10 µM; in the data active means inhibition mostly above about 24%, no sharp cut-off; inactive means mostly below about 32%
TIM10 inh – growth inhibitors of TIM10 yeast strain; S. cerevisiae TIM10 strain growth, BacTiter-Glo luminescence, 24 h; inhibition, % at 10 µM; 1.4% of 330,000 active;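 active means inhibition of 40% or more at the single tested concentration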;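 further: wild-type TIM10 isogenic control strain grown at permissive 25 °C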
NLRP3 yeast inh – NALP3 inhibition in yeast; Yeast reconstituted NLRP3/ASC/caspase-1, beta-gal luminescence, 24 h; inhibition, % at 10 µM; 0.39% of 330,000 active;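 active means inhibition of 50% or more; inactive means inhibition below 50%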;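 further: plate controls were induced DMSO wells for no effect and uninduced yeast grown without galactose for full effect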
tim10-1 inh – inhibits growth of tim10-1 mutant yeast; S. cerevisiae tim10-1 ts strain growth, BacTiter-Glo, 24 h; inhibition, % at 20 µM; 2.2% of 330,000 active; AID 463190;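 active means inhibition of at least 40%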;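 further: mutant grown at 25 °C; 0% = DMSO wells with yeast and 100% = wells holding no yeast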
tim10 confirm – TIM10 yeast growth inhibition, confirmed; shares compounds with TIM10 inh; S. cerevisiae tim10 strain growth, BacTiter-Glo luminescence, 24 h; inhibition, % at 10 µM; 63% of 4,600 active; AID 463215;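 active means inhibition of yeast growth at or above a set limit in either of two replicates at 10 µM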;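 further: this counterscreen used the strain with wild-type TIM10; 0% = yeast with DMSO and 100% = medium wells lacking yeast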
An asterisk follows results filed as active; nt = not tested or not shown. Shown are actives, neighbours in structure and some others; about 4% of the full set was active somewhere.

SMILES | tim23-1 inh | NALP1 yeast inh | TIM10 inh | NLRP3 yeast inh | tim10-1 inh | tim10 confirm
C=CCOc1cccc(CNc2cccc(C(=O)O)c2)c1 | 14 | 8 | 5 | 0 | 0 | nt
CCO[C@H]1c2c(ccc3ccc(=O)oc23)OC(C)(C)[C@H]1O | 16 | nt | -1 | -7 | 10 | nt
CCOC(=O)c1cnc2c(ccc3ccccc32)c1NCCO | 49 | -94 | 61* | 30 | 38 | 69*
Cc1[nH]c2ccccc2c1C(=O)C(=O)NCc1ccco1 | 13 | 10 | 12 | 4 | 18 | nt
O=C1Nc2cc3c(cc2C1=O)sc1ccccc13 | 0 | 20 | 50* | 23 | 22 | 68*
COc1ccccc1C1/C(=C(\O)c2ccc3c(c2)OCCO3)C(=O)C(=O)N1Cc1cccnc1 (centres undefined) | -5 | 22 | -15 | 8 | -5 | nt
CCOC(=O)c1ccc(S(=O)(=O)n2c(CN3CCCCC3)nc3ccccc32)cc1 | 35 | 18 | 50* | 9 | 37 | 28
COc1cc(/C=N/NC(=O)COc2ccccc2C)ccc1OC(=O)c1cccs1 | 28 | 17 | 43* | -2 | 30 | 41*
Cc1ccc(-c2nc3cc(NS(=O)(=O)c4ccc(C)cc4)ccc3o2)cc1 | 35 | 8 | 45* | 7 | 35 | 37*
Cc1cc2nc(/C=C/c3cccnc3)[nH]c2cc1C | 38 | 3 | 51* | 24 | -4 | 69*
COCCCn1cc(C(=O)c2ccccc2OCC(=O)Nc2cccc(F)c2)cc(C#N)c1=O | 14 | 24 | -17 | 10 | 17 | nt
Nc1c2c(nc3sc4c(c13)CCCC4)-c1ccccc1CC2 | 23 | 6 | 43* | -14 | 22 | 41*
O=[N+]([O-])c1ccc(N2CCN(c3ccccc3)CC2)nc1 | 3 | 30 | -1 | 8 | 0 | nt
CCCCn1c(N)c(N(CCOC)C(=O)CCc2ccc(OC)cc2)c(=O)[nH]c1=O | 10 | 20 | -10 | 9 | 9 | nt
Cc1ccc(C(=O)Cn2c(C(=O)/C=C/c3ccccc3)nc3ccccc32)cc1 | 30 | 13 | 43* | -5 | 38 | 33*
CCCCCCC(=O)Nc1nc(C)c(-c2csc(Nc3ccc(Cl)cc3)n2)s1 | 24 | -37 | 23 | 6 | 39 | nt
O=C(CN1CCN(C(=O)C2CCCO2)CC1)Nc1cc(C(F)(F)F)ccc1Cl (centres undefined) | 3 | 21 | 1 | -8 | 3 | nt
CCOc1cc(/C=C2\SC(=NC)N(C)C2=O)c(Br)cc1OC(C)=O | 29 | -24 | 82* | -32 | 34 | 29
CCN1C(=O)C(CC(=O)Nc2c(C)cccc2C)Nc2cc(S(=O)(=O)N(C)C)ccc21 (centres undefined) | -1 | -14 | 11 | -3 | 9 | nt
O=C(NNC(=S)NC(=O)c1ccco1)c1ccc(F)cc1 | -47 | 1 | 8 | -3 | -2 | nt
CC12CCC(c3nnc(SCC(=O)Nc4cccc5ccccc45)nc31)C2(C)C (centres undefined) | 38 | -6 | 46* | -1 | 36 | 24
COc1cccc(NC(=O)Cn2nnc(C(=O)NCCc3ccccc3)c2N)c1 | -1 | 4 | -10 | 3 | 2 | nt
O=C(Nc1nc(-c2cccs2)cs1)c1cccc(S(=O)(=O)N2CCCCC2)c1 | 31 | 7 | 42* | 12 | 28 | 31*
Nc1c(C(=O)Nc2ccccc2F)sc2nc(-c3ccco3)ccc12 | 6 | -6 | 41* | 9 | 18 | 19
O=C(ONc1ccc(N=NC(=O)c2ccccc2O)cc1)c1ccccc1 | 38 | 22 | 42* | 21 | 39 | 8
SMILES | tim23-1 inh | NALP1 yeast inh | TIM10 inh | NLRP3 yeast inh | tim10-1 inh | tim10 confirm
COc1ccc(-n2cnc3scc(-c4ccc(OC)c(OC)c4)c3c2=O)cc1 | 41 | -1 | 40* | 1 | 37 | -1
O=C(COC(=O)c1ccc([N+](=O)[O-])o1)Nc1ccc(Br)cc1F | 19 | nt | 47* | 2 | -32 | 50*
COc1ccccc1CNC(=S)NCCc1ccccc1 | 18 | 34 | 41* | 12 | 36 | 17
CC1NC(=O)c2ccccc2-n2c1nc1cc(F)ccc1c2=O (centres undefined) | 29 | nt | 6 | 19 | 9 | nt
COc1cccc(C(=O)NC(=S)Nc2ccccc2N2CCCCC2)c1 | 29 | 8 | 41* | 18 | 28 | 26
CN(CC(=O)OCC(N)=O)S(=O)(=O)c1ccc(Cl)cc1 | 4 | -10 | 40* | -6 | 8 | 0
CC(C)C(=O)Nc1ccc2c(c1)nc1n2CCSC1 | 9 | 13 | 4 | -4 | 9 | nt
CC1(C)CC(NC(=O)C2CCN(S(=O)(=O)c3ccc(F)cc3)CC2)CC(C)(C)N1 | -14 | -5 | -8 | 10 | -5 | nt
